Out of some 360,000 compounds screened, about 25,000 (6.9%) were called active. Inconclusive results (about 9%) are left out. Calls follow the shape of the dose curve; as a rule, active = well fitted inhibition curve with a large enough effect; inconclusive = small, poorly fitted or top-dose-only effect; inactive = flat fitted curve, though single readings scatter. What follows is part of a selection rich in actives, with near analogues and random picks from the rest. Entries that show only a call come without a potency.
biological target: Luciferin 4-monooxygenase (Photinus pyralis) (UniProt P08659); assay: qHTS profiling assay for firefly luciferase inhibitor/activator using purifed enzyme and Km concentrations of substrates (counterscreen for miR-21 project); settings: purified FLuc, luminescence inhibition; series mostly up to 57.5 µM; also: nearly all actives have a fitted effect of over 55% in size
Outline: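 Biochemical qHTS of compounds, final roughly 60 µM downward over six points, against 10 nM purified firefly luciferase using Km concentrations of substrates (10 uM D-luciferin, 10 uM ATP) in Tris acetate pH 7.5 buffer; luminescence output.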
Potency is read from the fitted curve at half-maximal effect.

Chain of Luciferin 4-monooxygenase (Photinus pyralis) (P08659 whole entry, looked up): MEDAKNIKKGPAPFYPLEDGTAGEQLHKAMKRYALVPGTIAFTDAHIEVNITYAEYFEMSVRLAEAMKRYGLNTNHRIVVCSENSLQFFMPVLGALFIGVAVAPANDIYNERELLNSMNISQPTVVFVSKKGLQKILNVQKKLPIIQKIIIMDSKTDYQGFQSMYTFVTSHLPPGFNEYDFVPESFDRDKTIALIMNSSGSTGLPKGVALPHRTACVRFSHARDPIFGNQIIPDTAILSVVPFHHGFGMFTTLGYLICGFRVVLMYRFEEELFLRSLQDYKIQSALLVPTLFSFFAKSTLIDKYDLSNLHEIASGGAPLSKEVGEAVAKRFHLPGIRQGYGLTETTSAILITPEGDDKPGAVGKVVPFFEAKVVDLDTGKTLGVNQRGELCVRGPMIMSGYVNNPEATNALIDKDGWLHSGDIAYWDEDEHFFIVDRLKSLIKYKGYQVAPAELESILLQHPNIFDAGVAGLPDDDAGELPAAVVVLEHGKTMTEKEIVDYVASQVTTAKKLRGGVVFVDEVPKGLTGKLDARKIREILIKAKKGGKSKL

Structure (SMILES)	Potency
CSCCC(NC(=O)c1ccco1)C(=O)OCC(=O)Nc1ncc(Cl)c(C)c1Cl (configuration not stated)	inactive
CCCC(=O)Nc1ccc(NC(=O)c2sc3ccccc3c2Cl)cc1	inactive
CN1CCN(C(=O)/C(=C\c2ccc3c(c2)OCO3)NC(=O)c2cccs2)CC1	inactive
CSc1ncccc1C(=O)NCc1ccccc1Cl	inactive
COc1ccc(-n2cnnc2SCC(=O)Nc2cccc([N+](=O)[O-])c2)cc1	inactive
COc1ccc(NC(=O)N2CCCn3nc(C)cc32)cc1OC	inactive
O=S(=O)(c1ccc(SCc2ccc(Br)cc2)nc1)N1CCOCC1	inactive
O=C(COc1ccccc1F)OCc1cc(=O)n2nc(C3CCCCC3)sc2n1	inactive
COc1ccc(NC(=O)N2CCCC2C(=O)NCc2ccccc2Cl)cc1 (configuration not stated)	inactive
COc1cccc(Nc2nnc(SCC(=O)N3CC(=O)Nc4ccccc43)s2)c1	21.3 µM (active)
COc1cc(/C=N/NC(=O)CNC(=O)c2ccncc2)ccc1OC(C)=O	inactive
Cc1ccc(Cl)cc1NC(=O)Cc1ccc(-n2c(C)nc3cccnc32)cc1	inactive
O=C(OCc1ccccc1F)c1ccc2c(c1)OCCO2	6.01 µM (active)
O=C(Cc1cccs1)Nc1ccc([N+](=O)[O-])cc1	inactive
CCN(CCCNC(=O)c1cc2c(=O)n(CC)c3ccccc3c2s1)Cc1ccccc1	inactive
CC(=O)c1ccc2c(c1)OCCOCCOc1ccc(C(C)=O)cc1OCCOCCO2	inactive

Structure (SMILES)	Potency
COC(=O)c1nc(NC(=O)c2ccc(F)cc2)n[nH]1	inactive
Cn1cc([N+](=O)[O-])c(C(=O)Nc2ccc3c(c2)OCCO3)n1	16.9 µM (active)
CCC1CCCCN1C(=S)Nc1ccc(SC(F)F)cc1 (configuration not stated)	12 µM (active)
COc1ccc(C(=O)NC2CCN(C(=O)Nc3ccc(F)cc3)CC2)cc1	inactive
Cc1[nH]c2ccccc2c1SCC(=O)Nc1nccs1	23.9 µM (active)
COc1cc(Nc2nc(-c3ccc(OC)c(OC)c3)nc3ccccc23)cc(OC)c1	inactive
CCOC(=O)c1cccc(NC(=O)c2cc(S(=O)(=O)N3CCCC(C)C3)cn2C)c1 (configuration not stated)	inactive
Cn1c(=O)c2c(nc(NCCc3ccccc3)n2Cc2ccccc2Br)n(C)c1=O	inactive
O=C(Nc1cccc2ccccc12)c1onc2c1CCCC2	8.49 µM (active)
O=C(/C=C/c1ccc2c(c1)OCCO2)c1ccc(O)cc1	1.35 µM (active)
COc1ccc(CCNC(=O)c2cc(=O)c3c(C)cc(C)cc3o2)cc1OC	inactive
CCc1ccc(-c2cc(C(=O)NN3CCN(C)CC3)c3ccccc3n2)cc1	2.69 µM (active)
CC(=O)c1cccc(NC(=O)CSc2nc3c(c(=O)[nH]2)CCC3)c1	inactive
COc1ccc(S(=O)(=O)N2CCOCC2)cc1NC(=O)Cc1c(F)cccc1Cl	inactive
COc1ccc(-c2cc(C(=O)NCCCn3ccnc3)no2)cc1	inactive
O=c1c(NCc2cccs2)nccn1-c1ccccc1	inactive

— PubChem BioAssay AID588342 (National Center for Advancing Translational Sciences (NCATS), 2011)
